Source: PubChem BioAssay (NCATS)
Inconclusive results are not listed. The source made the active and inactive calls. Unless noted, calls come from the whole dose curve; as a rule, active = well fitted curve in the direction sought with a large enough effect; inconclusive = small, poorly fitted or top-dose-only effect, or another doubt; inactive = no such curve, though single readings can be large; an effect the other way counts as inactive or inconclusive.

Tests used:
[1] = molecular target: Estrogen receptor (Homo sapiens) (UniProt P03372); test: qHTS assay for small molecule antagonists of estrogen receptor alpha signaling (AID 588513; active = well fitted curve in the direction sought with a large enough effect in the signal ratio, with a control signal flat, not every such curve was filed as active; the % refers to the signal ratio; note: % is set by controls: 0 for no effect and ±100 for the full control effect)
Outline: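 Beta-lactamase reporter, antagonist mode, HEK 293 GripTite cells; 0.5nM E2 stimulus, 18 h, 37 C; CCF4 dye 2 h RT; fluorescence. IC50 and efficacy from Hill fits, normalized to E2 and DMSO.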

[2] = molecular target: Estrogen receptor (Homo sapiens) (UniProt P03372); test: qHTS assay for small molecule agonists of estrogen receptor alpha signaling (AID 588514; calls by dose curve; note: nearly all actives have a fitted effect of over 70% in size; note: potency is the fitted concentration of half-maximal effect;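 for activation: 0% = vehicle only and 100% = reference agonist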)
Outline: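 ER-alpha-UAS-bla GripTite HEK 293 cells in medium with 2% charcoal/dextran-treated FBS were treated with compound titrations at 37 C for 18 hrs; beta-lactamase reporter read by CCF4 fluorescence after 2 hrs at RT.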

[3] = qHTS assay for small molecule antagonists of peroxisome proliferator-activated receptor delta signaling (AID 588535); details: HEK293T PPARd-UAS-bla, beta-lactamase FRET ratio, 18 h; 460 nm channel;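 note: cells co-treated with a PPAR-delta agonist as stimulator during compound exposure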
Outline: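 Cells were seeded at 4000 per well in assay medium containing 2% charcoal/dextran FBS and held 5 hrs at 37 C. Compounds were then added for 18 hrs. CCF4 substrate was applied for 2 hrs at room temperature before fluorescence reading.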

[4] = molecular target: Peroxisome proliferator-activated receptor gamma (Homo sapiens) (UniProt P37231); test: qHTS assay for small molecule agonists of peroxisome proliferator-activated receptor gamma signaling (AID 588536; active = well fitted curve in the direction sought with a large enough effect in the signal ratio, with a control signal flat, not every such curve was filed as active; the % refers to the signal ratio;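 note: 0% = DMSO basal wells and 100% = rosiglitazone at 2 µM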)
Outline: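 PPAR-gamma-UAS-bla HEK293 cells in medium with 1% charcoal/dextran-treated FBS were exposed to compounds for 16 h at 37 C. Beta-lactamase activity was read with CCF4 substrate (405 nm excitation, 460/530 nm emission).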

[5] = molecular target: Vitamin D3 receptor (Homo sapiens) (UniProt P11473); test: qHTS assay for small molecule agonists of vitamin D receptor signaling (AID 588543; calls by dose curve;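 note: 0% = DMSO basal and 100% = reference agonist control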)
Outline: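 β-lactamase reporter, VDR-UAS-bla HEK293T, agonist mode. Cells plated 5 h at 37 °C, compound titration 16 h at 37 °C, CCF4 dye 2 h RT, ratio 460/530 nm. Hill fit → EC50, efficacy vs 50 nM 1α,25-(OH)2D3.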

[6] = qHTS assay for small molecule agonists of retinoid X receptor alpha signaling (AID 588544; calls by dose curve;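 for activation: 0% = DMSO basal wells and 100% = reference agonist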); details: HEK293T RXRa-UAS-bla, beta-lactamase reporter, 18 h; 530 nm emission
[7] = molecular target: Retinoic acid receptor RXR-alpha (Homo sapiens) (UniProt P19793); test: as above
[8] = molecular target: Thyroid hormone receptor beta (Homo sapiens) (UniProt P10828); test: qHTS assay for small molecule agonists of thyroid hormone receptor beta signaling (AID 588545; calls by dose curve)
Outline: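 In this cell-based screen, titrated compounds act on HEK 293 cells held in medium with 2% charcoal/dextran FBS, NEAA and pyruvate for 18 hrs at 37 C. Responses are expressed relative to T3 (10 nM) as 100% and basal DMSO as 0%.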

[9] = qHTS assay for small molecule antagonists of retinoid X receptor alpha signaling (AID 588546; active = well fitted inhibition curve with a large enough effect in the signal ratio, with a control signal flat, not every such curve was filed as active; the % refers to the signal ratio;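 note: cells stimulated with 9-cis-retinoic acid as agonist; % is set by controls: 0 for no effect and ±100 for the full control effect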); details: HEK293T RXRa-UAS-bla, beta-lactamase ratio, antagonist mode; measured here: W530 green channel, cytotoxicity proxy
Outline: (§1)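 Beta-lactamase reporter inhibition, read as CCF4 fluorescence ratio (ex 405, em 460/530 nm) after 2 h at RT. HEK293T UAS-bla cells, 2500/well, were stimulated with 9-cis-RA at 500 or 100 nM final alongside test compound for 18 h at 37 C.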

[10] = molecular target: Retinoic acid receptor RXR-alpha (Homo sapiens) (UniProt P19793); test: as above; details: HEK293T RXRa-UAS-bla, beta-lactamase ratio, antagonist mode
Outline: as §1

[11] = molecular target: Thyroid hormone receptor beta (Homo sapiens) (UniProt P10828); test: qHTS assay for small molecule antagonists of thyroid hormone receptor beta signaling (AID 588547; active = well fitted inhibition curve with a large enough effect in the signal ratio, with a control signal flat, not every such curve was filed as active; the % refers to the signal ratio;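 note: cells stimulated with 0.4 nM T3 agonist during compound exposure; series mostly up to about 77 µM; % is set by controls: 0 for no effect and ±100 for the full control effect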); details: TR-UAS-bla HEK293, beta-lactamase ratio, antagonist mode, 18 h
Outline: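 TR-UAS-bla GripTite HEK293 cells in 2% charcoal/dextran FBS medium; compounds 0.59 nM to 92 uM with T3 at 0.4nM final, 18 h at 37 C. Beta-lactamase read by CCF4 fluorescence (460/530 nm); Hill fits gave IC50 and efficacy.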

[12] = qHTS assay for small molecule activators of the nuclear factor-kappa B (NF-kB) signaling pathway (AID 651749; active = well fitted activation curve with a large enough effect in the signal ratio; the % refers to the signal ratio; note: series mostly up to about 77 µM; % of control where 0% means no effect); details: NF-kB-bla ME-180 cells, beta-lactamase FRET ratio, 16 h; activation: stronger effect = higher value
Outline: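 Incubation lasted 16 hr at 37C in 5% CO2 after 23 nL compound addition to ME-180 NF-kB-bla cells. Activation appears as beta-lactamase-mediated FRET loss.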

[13] = qHTS assay for environmental chemicals that activate the Aryl hydrocarbon Receptor (AhR) signaling pathway (AID 651777); details: 1A2-DRE human hepatoma cells, luciferase, 24 h; activation: stronger effect = higher value; note: % of control where 0% means no effect; nearly all actives have a fitted effect of over 15% in size
Outline: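 Human hepatoma 1A2-DRE cells stably carrying a DRE/CYP1A2 promoter–luciferase reporter, 1,200 cells/well, exposed to compound 24 hr at 37 C. Luciferase read by One-Glo luminescence after 30 min at room temperature; increased signal marks AhR activation.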

[14] = molecular target: Peroxisome proliferator-activated receptor alpha (Homo sapiens) (UniProt Q07869); test: qHTS assay for small molecule agonists of the peroxisome proliferator-activated receptor alpha (PPARalpha) signaling pathway (AID 651778); details: PathHunter PPARalpha complementation, chemiluminescence, 6 h; max response: stronger effect = higher value; note: % of control where 0% means no effect
Outline: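 Enzyme-fragment complementation assay in which ligand-bound PPARalpha translocates and forms an active enzyme that generates chemiluminescence. Cells were plated overnight, exposed to compound for 6 hr at 37 C, and then given detection reagent for 60 min at room temperature.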

[15] = qHTS assay for small molecule agonists of the antioxidant response element (ARE) signaling pathway measured by Nrf2-dependant transcriptional activity (AID 720636; active = well fitted curve in the direction sought with a large enough effect in the repeat runs; an effect the other way counts as inactive or inconclusive; note: % of control where 0% means no effect)
Outline: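 ARE-luc HepG2 cells carrying an Nrf2-responsive luciferase reporter, in medium with 1% dialyzed FBS, exposed to compound for 16 hr at 37 C, 5% CO2. Luminescence read 30 min after ONE-Glo addition.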

[16] = qHTS assay for small molecule agonists of the antioxidant response element (ARE) signaling pathway measured by Nrf2-dependant transcriptional activity - cell viability counter screen (AID 720653; active = well fitted curve in the direction sought with a large enough effect in the repeat runs; an effect the other way counts as inactive or inconclusive; note: potency is the fitted concentration of half-maximal effect; for max response: % is set by controls: 0 for no effect and ±100 for the full control effect); details: ARE-bla HepG2 viability, CellTiter-Glo ATP luminescence, 16 h; max response: stronger effect = lower value
Outline: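 ARE-bla HepG2 cells treated with compounds for 16 h at 37C; this counter screen measures viability as intracellular ATP by CellTiter-Glo luminescence after 30 min at room temperature.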

[17] = qHTS assay for cell viability of HEK293 cells (AID 743288); details: ATP luminescence (CellTiter-Glo), 18 h; max response: stronger effect = lower value; note: nearly all actives have a fitted effect of over 50% in size; note: potency is the fitted concentration of half-maximal effect
Outline: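 Environmental chemicals tested in qHTS format against parental HEK293 cells; 18 h treatment, 37 C; read-out ATP luminescence (CellTiter-Glo), 30 min RT development.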

[18] = qHTS assay for cell viability of the p53RE-bla HCT-116 cell line (AID 743292); note: nearly all actives have a fitted effect of over 55% in size; note: potency is the fitted concentration of half-maximal effect
Outline: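 CellSensor p53RE-bla HCT-116 cells (4,000/well) pre-incubated 5 h at 37 C, then exposed to compounds in DMSO for 16 h at 37 C. Viability read as ATP content by CellTiter-Glo luminescence after 30 min at room temperature.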

[19] = molecular target: Nuclear receptor subfamily 1 group I member 2 (Rattus norvegicus) (UniProt Q9R1A7); test: qHTS assay for small molecule activators of the rat pregnane X receptor (rPXR) signaling pathway (AID 651751; call rule not given here; note: 0% is about no effect); details: rPXR reporter cells, luciferase (One-Glo), 24 h
[20] = qHTS assay for small molecule activators of the human pregnane X receptor (PXR) signaling pathway (AID 720659; call rule not given here; note: 0% is about no effect)

Sequence of Retinoic acid receptor RXR-alpha (Homo sapiens) (P19793 whole entry, looked up): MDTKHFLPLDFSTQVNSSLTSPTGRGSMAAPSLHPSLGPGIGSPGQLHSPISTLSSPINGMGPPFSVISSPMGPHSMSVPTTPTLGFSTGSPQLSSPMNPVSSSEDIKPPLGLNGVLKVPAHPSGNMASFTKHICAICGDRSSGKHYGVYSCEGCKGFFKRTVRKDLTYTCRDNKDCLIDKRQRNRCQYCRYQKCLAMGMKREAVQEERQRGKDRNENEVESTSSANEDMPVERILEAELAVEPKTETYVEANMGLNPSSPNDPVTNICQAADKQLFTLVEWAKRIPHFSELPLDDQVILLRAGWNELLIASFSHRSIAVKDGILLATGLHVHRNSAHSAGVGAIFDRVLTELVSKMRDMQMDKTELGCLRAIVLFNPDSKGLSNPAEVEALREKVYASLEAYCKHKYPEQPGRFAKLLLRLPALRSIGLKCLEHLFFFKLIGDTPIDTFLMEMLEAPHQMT
Sequence of Vitamin D3 receptor (Homo sapiens) (P11473 whole entry, looked up): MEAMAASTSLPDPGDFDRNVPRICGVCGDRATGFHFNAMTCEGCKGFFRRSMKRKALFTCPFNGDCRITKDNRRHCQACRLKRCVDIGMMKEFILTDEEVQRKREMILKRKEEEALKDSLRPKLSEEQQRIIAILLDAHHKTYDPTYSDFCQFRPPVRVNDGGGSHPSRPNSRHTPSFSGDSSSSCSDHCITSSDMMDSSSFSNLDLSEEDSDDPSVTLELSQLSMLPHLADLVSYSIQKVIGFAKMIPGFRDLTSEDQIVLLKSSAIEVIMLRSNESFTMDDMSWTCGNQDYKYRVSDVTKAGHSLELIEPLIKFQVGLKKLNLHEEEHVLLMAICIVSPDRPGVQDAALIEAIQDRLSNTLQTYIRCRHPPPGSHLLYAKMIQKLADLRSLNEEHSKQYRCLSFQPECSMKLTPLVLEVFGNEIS
Sequence of Nuclear receptor subfamily 1 group I member 2 (Rattus norvegicus) (Q9R1A7 whole entry, looked up): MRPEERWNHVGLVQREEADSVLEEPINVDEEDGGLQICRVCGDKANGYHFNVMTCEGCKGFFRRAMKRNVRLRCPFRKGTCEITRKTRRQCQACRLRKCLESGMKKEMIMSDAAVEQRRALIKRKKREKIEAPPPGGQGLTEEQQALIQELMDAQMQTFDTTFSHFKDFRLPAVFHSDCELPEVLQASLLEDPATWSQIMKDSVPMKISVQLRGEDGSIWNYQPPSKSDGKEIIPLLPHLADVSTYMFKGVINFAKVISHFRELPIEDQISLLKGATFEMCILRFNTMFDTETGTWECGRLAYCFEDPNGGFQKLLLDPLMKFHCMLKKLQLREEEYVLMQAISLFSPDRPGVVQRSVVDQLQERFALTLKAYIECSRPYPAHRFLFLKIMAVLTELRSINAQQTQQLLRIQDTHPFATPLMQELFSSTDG
Sequence of Peroxisome proliferator-activated receptor gamma (Homo sapiens) (P37231 whole entry, looked up): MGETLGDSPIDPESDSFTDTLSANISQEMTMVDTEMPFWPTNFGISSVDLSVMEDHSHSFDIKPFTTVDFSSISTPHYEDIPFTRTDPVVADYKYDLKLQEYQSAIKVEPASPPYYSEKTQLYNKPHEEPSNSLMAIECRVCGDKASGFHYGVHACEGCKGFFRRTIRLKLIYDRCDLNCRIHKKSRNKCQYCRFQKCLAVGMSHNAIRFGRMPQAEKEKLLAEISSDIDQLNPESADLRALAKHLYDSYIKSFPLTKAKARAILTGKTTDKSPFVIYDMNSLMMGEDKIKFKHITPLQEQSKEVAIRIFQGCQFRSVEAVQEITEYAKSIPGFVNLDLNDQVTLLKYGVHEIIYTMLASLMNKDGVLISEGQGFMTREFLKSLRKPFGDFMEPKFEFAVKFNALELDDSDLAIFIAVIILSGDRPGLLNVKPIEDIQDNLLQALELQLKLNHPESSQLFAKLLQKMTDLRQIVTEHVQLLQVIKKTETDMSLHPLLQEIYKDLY
Sequence of Thyroid hormone receptor beta (Homo sapiens) (P10828 whole entry, looked up): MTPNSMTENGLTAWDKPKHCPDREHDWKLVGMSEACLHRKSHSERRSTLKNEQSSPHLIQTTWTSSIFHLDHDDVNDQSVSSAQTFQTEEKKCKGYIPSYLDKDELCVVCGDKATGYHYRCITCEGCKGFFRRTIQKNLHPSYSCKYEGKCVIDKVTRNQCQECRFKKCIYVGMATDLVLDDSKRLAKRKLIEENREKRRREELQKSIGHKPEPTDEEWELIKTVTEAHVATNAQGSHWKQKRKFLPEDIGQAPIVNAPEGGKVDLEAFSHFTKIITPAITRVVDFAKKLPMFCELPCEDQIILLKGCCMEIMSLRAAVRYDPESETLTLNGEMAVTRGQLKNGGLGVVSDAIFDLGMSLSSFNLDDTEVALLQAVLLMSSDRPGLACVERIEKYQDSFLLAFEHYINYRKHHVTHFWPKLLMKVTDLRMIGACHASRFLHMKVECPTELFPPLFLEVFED
Sequence of Estrogen receptor (Homo sapiens) (P03372 whole entry, looked up): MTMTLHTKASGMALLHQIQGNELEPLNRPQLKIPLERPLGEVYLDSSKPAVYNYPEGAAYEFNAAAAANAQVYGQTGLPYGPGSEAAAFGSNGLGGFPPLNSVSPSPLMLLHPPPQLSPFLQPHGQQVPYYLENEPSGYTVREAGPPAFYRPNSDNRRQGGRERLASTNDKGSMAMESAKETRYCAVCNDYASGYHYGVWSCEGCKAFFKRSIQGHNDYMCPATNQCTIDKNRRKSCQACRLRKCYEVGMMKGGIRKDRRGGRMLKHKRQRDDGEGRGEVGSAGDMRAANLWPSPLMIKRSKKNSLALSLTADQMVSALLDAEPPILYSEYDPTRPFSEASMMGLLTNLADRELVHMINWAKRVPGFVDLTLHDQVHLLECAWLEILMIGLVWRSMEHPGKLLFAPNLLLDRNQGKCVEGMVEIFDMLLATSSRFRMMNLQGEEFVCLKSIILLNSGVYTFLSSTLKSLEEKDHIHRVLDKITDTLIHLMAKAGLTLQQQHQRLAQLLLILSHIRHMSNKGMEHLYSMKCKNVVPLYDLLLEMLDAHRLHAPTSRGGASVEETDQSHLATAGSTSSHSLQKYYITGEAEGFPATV
Sequence of Peroxisome proliferator-activated receptor alpha (Homo sapiens) (Q07869 whole entry, looked up, the tested form may be a part): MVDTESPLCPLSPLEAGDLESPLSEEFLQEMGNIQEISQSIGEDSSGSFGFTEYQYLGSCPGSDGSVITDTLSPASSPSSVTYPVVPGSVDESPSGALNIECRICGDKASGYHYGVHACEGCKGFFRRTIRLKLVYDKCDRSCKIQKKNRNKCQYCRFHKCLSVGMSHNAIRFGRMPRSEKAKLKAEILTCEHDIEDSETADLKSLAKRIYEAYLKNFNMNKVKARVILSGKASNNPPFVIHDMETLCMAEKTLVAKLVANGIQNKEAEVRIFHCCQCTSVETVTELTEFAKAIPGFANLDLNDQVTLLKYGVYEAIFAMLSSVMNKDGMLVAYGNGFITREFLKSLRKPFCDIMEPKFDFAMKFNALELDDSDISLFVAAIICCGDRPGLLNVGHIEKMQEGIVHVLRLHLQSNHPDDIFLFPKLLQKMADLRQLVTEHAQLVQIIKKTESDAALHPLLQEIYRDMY

O=C(OCC1CCC2OC2C1)C1CCC2OC2C1 (stereo not given)
-10.9%: max response [6]
inactive: Potency [1] | Potency [2] | outcome [4] | outcome [5] | Potency [7] | Potency [8] | max response [10] -6.03% | activity change % (negative = inhibition) [11] 1.74% | activation [12] 1.33% | activation [13] 1.05% | max response [14] 0.673% | Potency [15] | max response [16] -4.32% | max response [17] -11.2% | Potency [18] | max response [19] 1.7% | outcome [20]
1.3%: max response [9]
-2.67%: max response [3]

COC(=O)c1ccccc1C(=O)O
inactive: Potency [1] | Potency [2] | outcome [4] | outcome [5] | Potency [7] | Potency [8] | activity change % (negative = inhibition) [11] -12.2% | activation [12] -0.0496% | activation [13] 0.0502% | max response [14] -0.96% | Potency [15] | max response [16] -2.33% | max response [17] -13.6% | Potency [18] | max response [19] 2.64% | outcome [20]
-4.92%: max response [9]
47.6%: max response [3]
-12.1%: max response [6]

C=CC(=O)OCC[N+](C)(C)C
inactive: Potency [1] | Potency [2] | outcome [4] | outcome [5] | Potency [7] | Potency [8] | max response [10] 1.59% | activity change % (negative = inhibition) [11] -9.01% | activation [13] 0.372% | max response [14] -0.129% | Potency [15] | max response [16] 1.86% | max response [17] -5.74% | Potency [18] | max response [19] -0.896%
35.3%: max response [3]
1.33%: max response [6]
1.52%: max response [9]

CC/C=C\CCOC(=O)c1ccccc1O
-9.64%: max response [6]
-7.38%: max response [9]
active: Potency [2] 25.1 µM
-19.1%: max response [3]
inactive: Potency [1] | outcome [4] | outcome [5] | Potency [7] | Potency [8] | max response [10] 0.792% | activity change % (negative = inhibition) [11] 0.0454% | activation [12] -0.397% | activation [13] 1.45% | max response [14] 0.589% | Potency [15] | max response [16] 6.72% | max response [17] 0.746% | Potency [18] | max response [19] 5.21% | outcome [20]

CC(C)O.CC(C)O.CC(C)O.CC(C)O.[Ti]
-22.2%: max response [6]
-4.69%: max response [9]
inactive: Potency [1] | Potency [2] | outcome [4] | outcome [5] | Potency [7] | Potency [8] | activity change % (negative = inhibition) [11] -6.47% | activation [13] 0.139% | max response [14] -0.904% | Potency [15] | max response [16] -1.55% | max response [17] -10.9% | Potency [18] | max response [19] -0.917% | outcome [20]
-8.01%: max response [3]

Nc1c(N=Nc2ccc(S(=O)(=O)CCOS(=O)(=O)O)cc2)c(S(=O)(=O)O)cc2cc(S(=O)(=O)O)c(N=Nc3ccc(S(=O)(=O)CCOS(=O)(=O)O)cc3)c(O)c12
active: Potency [16] 35.5 µM | Potency [17] 35.5 µM | Potency [18] 25.1 µM
-7.65%: max response [6]
inactive: Potency [1] | Potency [2] | outcome [5] | Potency [7] | Potency [8] | max response [10] -5.5% | activity change % (negative = inhibition) [11] -6.2% | activation [13] -7.65% | max response [14] -8.75% | Potency [15] | max response [19] -11.2% | outcome [20]
-13.3%: max response [9]
-15.1%: max response [3]

CC(C)c1ccc(C(C)C)cc1
inactive: Potency [1] | Potency [2] | outcome [4] | outcome [5] | Potency [7] | Potency [8] | max response [10] 9.54% | activation [13] 0.903% | max response [14] -2.48% | Potency [15] | max response [16] 2.58% | max response [17] 4.22% | Potency [18] | max response [19] -0.628% | outcome [20]
-15.9%: max response [9]
-15.2%: max response [6]

C[Si]1(C)O[Si](C)(C)O[Si](C)(C)O[Si](C)(C)O[Si](C)(C)O1
-10.4%: max response [9]
5.15%: max response [3]
-18.1%: max response [6]
inactive: Potency [1] | Potency [2] | outcome [4] | outcome [5] | Potency [7] | Potency [8] | max response [10] 2.84% | activation [13] 0.106% | max response [14] -3.04% | Potency [15] | max response [16] -13.9% | max response [17] -11.9% | Potency [18] | max response [19] -3.44% | outcome [20]

CCCCOCCOCCOC(C)=O
inactive: Potency [1] | Potency [2] | outcome [4] | outcome [5] | Potency [7] | Potency [8] | activity change % (negative = inhibition) [11] -10.2% | activation [12] -2.2% | activation [13] -2.27% | max response [14] -0.313% | Potency [15] | max response [16] -1.74% | max response [17] 5.77% | Potency [18] | max response [19] -2.22% | outcome [20]
11.1%: max response [3]
-16.2%: max response [6]

O=C(O)C(c1ccc(Cl)cc1)c1ccc(Cl)cc1
-10.2%: max response [9]
inactive: Potency [1] | Potency [2] | outcome [5] | Potency [8] | max response [10] 12.2% | activity change % (negative = inhibition) [11] -8.17% | activation [12] 0.121% | activation [13] -0.789% | max response [14] 3.51% | Potency [15] | max response [16] -12.1% | max response [17] 0.137% | Potency [18] | max response [19] -4.74% | outcome [20]
-10.8%: max response [3]

CCCCN(CCCC)CCCC
31.3%: max response [3]
-19.1%: max response [9]
inactive: Potency [1] | Potency [2] | Potency [7] | Potency [8] | max response [10] 2.35% | activity change % (negative = inhibition) [11] -2.52% | activation [12] -1.19% | activation [13] -2.43% | max response [14] 3.75% | Potency [15] | max response [16] -5.72% | max response [17] -10.1% | Potency [18] | max response [19] -4.71% | outcome [20]
-9.25%: max response [6]

CC1=CC2C3CC(C=C3C)C2C1 (stereo not given)
7.89%: max response [3]
-8.84%: max response [6]
-10.9%: max response [9]
inactive: Potency [1] | Potency [2] | outcome [4] | outcome [5] | Potency [7] | Potency [8] | max response [10] 3.65% | activation [12] -0.782% | activation [13] -1.81% | max response [14] -1.19% | Potency [15] | max response [16] 1.82% | max response [17] -3.16% | Potency [18] | max response [19] -0.63% | outcome [20]
